Paper PMC11006913
Substitutions are numbered along the chain they refer to.

Legend:
Experiment in all cases: PBM; 200 nM protein, PBS
Settings in all cases: dsDNA, one strand shown
[1] = target: ALX4 (Homo sapiens, UniProt Q9H161 200-286)
[2] = target: ALX4 (Homo sapiens, UniProt Q9H161 200-286, Q225E)
[3] = target: T1, NKX2-6 (Homo sapiens, UniProt A6NCS4 118-204)
T1 sequence: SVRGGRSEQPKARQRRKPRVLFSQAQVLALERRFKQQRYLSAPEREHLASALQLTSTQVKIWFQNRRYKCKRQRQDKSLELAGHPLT

[4] = target: T2, NKX2-6 (Homo sapiens, UniProt A6NCS4 118-204, F151L)
T2 sequence: T1 sequence with F34L

[5] = target: T3, PAX4 (Homo sapiens, UniProt O43316 9-242, R200K)
T3 sequence: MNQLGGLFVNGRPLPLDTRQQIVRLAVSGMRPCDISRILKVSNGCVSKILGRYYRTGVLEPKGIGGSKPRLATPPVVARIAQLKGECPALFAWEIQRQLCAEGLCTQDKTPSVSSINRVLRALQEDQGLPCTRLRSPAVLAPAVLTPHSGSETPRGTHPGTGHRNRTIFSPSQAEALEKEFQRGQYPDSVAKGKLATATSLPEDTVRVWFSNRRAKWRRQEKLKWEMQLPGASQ

[6] = target: T4, PAX4 (Homo sapiens, UniProt O43316 9-242)
T4 sequence: T3 sequence with K192R

[7] = target: T5, PAX4 (Homo sapiens, UniProt O43316 9-242, R200Q)
T5 sequence: T3 sequence with K192Q

[8] = target: T6, PAX4 (Homo sapiens, UniProt O43316 9-242, F177V)
T6 sequence: T3 sequence with F169V, K192R

[9] = target: T7, PAX4 (Homo sapiens, UniProt O43316 9-242, F177Y)
T7 sequence: T3 sequence with F169Y, K192R

[10] = target: T8, PAX4 (Homo sapiens, UniProt O43316 9-242, R227W)
T8 sequence: T3 sequence with K192R, R219W

[11] = target: PRRX1 (Homo sapiens, UniProt P54821 80-166, F113S)
Chain of PRRX1 (Homo sapiens, UniProt P54821 80-166, F113S) (P54821 80-166 F113S): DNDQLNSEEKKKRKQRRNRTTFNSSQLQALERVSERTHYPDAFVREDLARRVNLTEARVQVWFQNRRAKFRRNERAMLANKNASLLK

[12] = target: PRRX1 (Homo sapiens, UniProt P54821 80-166)
Chain of PRRX1 (Homo sapiens, UniProt P54821 80-166) (P54821 80-166): as the sequence (P54821 80-166 F113S) above, with S34F counted along it

[13] = target: PROP1 (Homo sapiens, UniProt O75360 56-141)
Chain of PROP1 (Homo sapiens, UniProt O75360 56-141) (O75360 56-141): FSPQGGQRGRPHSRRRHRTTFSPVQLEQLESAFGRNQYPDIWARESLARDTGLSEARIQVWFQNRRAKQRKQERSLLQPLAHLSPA

[14] = target: PROP1 (Homo sapiens, UniProt O75360 56-141, F88S)
Chain of PROP1 (Homo sapiens, UniProt O75360 56-141, F88S) (O75360 56-141 F88S): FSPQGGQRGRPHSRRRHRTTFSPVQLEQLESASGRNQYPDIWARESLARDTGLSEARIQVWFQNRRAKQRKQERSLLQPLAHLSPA

[15] = target: HOXD13 (Homo sapiens, UniProt P35453 263-343, T313R)
Chain of HOXD13 (Homo sapiens, UniProt P35453 263-343, T313R) (P35453 263-343 T313R): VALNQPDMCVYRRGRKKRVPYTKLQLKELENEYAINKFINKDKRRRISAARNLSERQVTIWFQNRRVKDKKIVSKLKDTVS

[16] = target: HOXD13 (Homo sapiens, UniProt P35453 263-343)
Chain of HOXD13 (Homo sapiens, UniProt P35453 263-343) (P35453 263-343): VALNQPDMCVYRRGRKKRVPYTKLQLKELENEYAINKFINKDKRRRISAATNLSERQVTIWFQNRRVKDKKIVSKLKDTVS

[17] = target: HOXD13 (Homo sapiens, UniProt P35453 263-343, T313A)
Chain of HOXD13 (Homo sapiens, UniProt P35453 263-343, T313A) (P35453 263-343 T313A): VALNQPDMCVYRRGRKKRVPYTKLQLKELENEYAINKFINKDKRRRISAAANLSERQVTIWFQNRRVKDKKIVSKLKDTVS

[18] = target: MSX2 (Homo sapiens, UniProt P35548 130-214, R199I)
Chain of MSX2 (Homo sapiens, UniProt P35548 130-214, R199I) (P35548 130-214 R199I): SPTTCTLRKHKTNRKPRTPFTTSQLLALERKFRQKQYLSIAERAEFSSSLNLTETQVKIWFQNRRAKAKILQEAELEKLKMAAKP

[19] = target: MSX2 (Homo sapiens, UniProt P35548 130-214)
Chain of MSX2 (Homo sapiens, UniProt P35548 130-214) (P35548 130-214): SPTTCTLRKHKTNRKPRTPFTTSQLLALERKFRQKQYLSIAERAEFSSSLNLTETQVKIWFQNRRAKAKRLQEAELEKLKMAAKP

[20] = target: MSX2 (Homo sapiens, UniProt P35548 130-214, F161Y)
Chain of MSX2 (Homo sapiens, UniProt P35548 130-214, F161Y) (P35548 130-214 F161Y): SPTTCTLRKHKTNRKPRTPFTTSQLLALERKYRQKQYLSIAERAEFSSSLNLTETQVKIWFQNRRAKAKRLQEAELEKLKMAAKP

Chain of ALX4 (Homo sapiens, UniProt Q9H161 200-286) (Q9H161 200-286): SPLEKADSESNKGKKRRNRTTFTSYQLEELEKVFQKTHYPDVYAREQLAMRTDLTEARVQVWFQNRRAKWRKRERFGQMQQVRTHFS
Chain of ALX4 (Homo sapiens, UniProt Q9H161 200-286, Q225E) (Q9H161 200-286 Q225E): as the sequence (Q9H161 200-286) above, with Q26E counted along it

## CCCCGGGG
[1]
  binding signal: 8.16 upbm affinity estimate (log intensity, higher = more binding, comparable within an allelic series)
[2]
  binding signal: 8.02 upbm affinity estimate (log intensity, higher = more binding, comparable within an allelic series)
[3]
  binding signal: 9.57 upbm affinity estimate (log intensity, higher = more binding, comparable within an allelic series)
[4]
  binding signal: 9.2 upbm affinity estimate (log intensity, higher = more binding, comparable within an allelic series)

## CTCCGCCC
[5]
  binding signal: 9.45 upbm affinity estimate (log intensity, higher = more binding, comparable within an allelic series)
[6]
  binding signal: 9.46 upbm affinity estimate (log intensity, higher = more binding, comparable within an allelic series)
[7]
  binding signal: 9.44 upbm affinity estimate (log intensity, higher = more binding, comparable within an allelic series)
[8]
  binding signal: 9.16 upbm affinity estimate (log intensity, higher = more binding, comparable within an allelic series)
[9]
  binding signal: 9.22 upbm affinity estimate (log intensity, higher = more binding, comparable within an allelic series)
[10]
  binding signal: 9.35 upbm affinity estimate (log intensity, higher = more binding, comparable within an allelic series)

## CGGGCCCC
[11]
  binding signal: 9.02 upbm affinity estimate (log intensity, higher = more binding, comparable within an allelic series)
[12]
  binding signal: 9.32 upbm affinity estimate (log intensity, higher = more binding, comparable within an allelic series)

## GTCCGGAC
[13]
  binding signal: 6.74 upbm affinity estimate (log intensity, higher = more binding, comparable within an allelic series)
[14]
  binding signal: 6.7 upbm affinity estimate (log intensity, higher = more binding, comparable within an allelic series)

## CGGCCACC
[15]
  binding signal: 9.38 upbm affinity estimate (log intensity, higher = more binding, comparable within an allelic series)
[16]
  binding signal: 9.42 upbm affinity estimate (log intensity, higher = more binding, comparable within an allelic series)
[17]
  binding signal: 9.39 upbm affinity estimate (log intensity, higher = more binding, comparable within an allelic series)

## CCCCAGCG
[18]
  binding signal: 9.51 upbm affinity estimate (log intensity, higher = more binding, comparable within an allelic series)
[19]
  binding signal: 9.6 upbm affinity estimate (log intensity, higher = more binding, comparable within an allelic series)
[20]
  binding signal: 9.52 upbm affinity estimate (log intensity, higher = more binding, comparable within an allelic series)

## CGGGAAGC
[11]
  binding signal: 9.35 upbm affinity estimate (log intensity, higher = more binding, comparable within an allelic series)
[12]
  binding signal: 9.64 upbm affinity estimate (log intensity, higher = more binding, comparable within an allelic series)

## CCACCCGC
[18]
  binding signal: 9.63 upbm affinity estimate (log intensity, higher = more binding, comparable within an allelic series)
[19]
  binding signal: 9.57 upbm affinity estimate (log intensity, higher = more binding, comparable within an allelic series)
[20]
  binding signal: 9.69 upbm affinity estimate (log intensity, higher = more binding, comparable within an allelic series)

## CGCGTGGC
[18]
  binding signal: 9.55 upbm affinity estimate (log intensity, higher = more binding, comparable within an allelic series)
[19]
  binding signal: 9.66 upbm affinity estimate (log intensity, higher = more binding, comparable within an allelic series)
[20]
  binding signal: 9.65 upbm affinity estimate (log intensity, higher = more binding, comparable within an allelic series)

## GGGGGCAA
[5]
  binding signal: 9.18 upbm affinity estimate (log intensity, higher = more binding, comparable within an allelic series)
[6]
  binding signal: 9.24 upbm affinity estimate (log intensity, higher = more binding, comparable within an allelic series)
[7]
  binding signal: 9.19 upbm affinity estimate (log intensity, higher = more binding, comparable within an allelic series)
[8]
  binding signal: 9.04 upbm affinity estimate (log intensity, higher = more binding, comparable within an allelic series)
[9]
  binding signal: 9.1 upbm affinity estimate (log intensity, higher = more binding, comparable within an allelic series)
[10]
  binding signal: 9.17 upbm affinity estimate (log intensity, higher = more binding, comparable within an allelic series)

## CGGGCCGC
[15]
  binding signal: 9.48 upbm affinity estimate (log intensity, higher = more binding, comparable within an allelic series)
[16]
  binding signal: 9.34 upbm affinity estimate (log intensity, higher = more binding, comparable within an allelic series)
[17]
  binding signal: 9.63 upbm affinity estimate (log intensity, higher = more binding, comparable within an allelic series)

## GGGGGGAC
[13]
  binding signal: 6.32 upbm affinity estimate (log intensity, higher = more binding, comparable within an allelic series)
[14]
  binding signal: 5.57 upbm affinity estimate (log intensity, higher = more binding, comparable within an allelic series)

## CCCTCGGC
[11]
  binding signal: 9.22 upbm affinity estimate (log intensity, higher = more binding, comparable within an allelic series)
[12]
  binding signal: 9.48 upbm affinity estimate (log intensity, higher = more binding, comparable within an allelic series)

## CAGGCCCG
[1]
  binding signal: 8 upbm affinity estimate (log intensity, higher = more binding, comparable within an allelic series)
[2]
  binding signal: 7.92 upbm affinity estimate (log intensity, higher = more binding, comparable within an allelic series)
[18]
  binding signal: 9.39 upbm affinity estimate (log intensity, higher = more binding, comparable within an allelic series)
[19]
  binding signal: 9.3 upbm affinity estimate (log intensity, higher = more binding, comparable within an allelic series)
[20]
  binding signal: 9.36 upbm affinity estimate (log intensity, higher = more binding, comparable within an allelic series)

## CGCTGCGC
[3]
  binding signal: 9.4 upbm affinity estimate (log intensity, higher = more binding, comparable within an allelic series)
[4]
  binding signal: 9.26 upbm affinity estimate (log intensity, higher = more binding, comparable within an allelic series)

## CAGCGCCG
[5]
  binding signal: 9.2 upbm affinity estimate (log intensity, higher = more binding, comparable within an allelic series)
[6]
  binding signal: 9.2 upbm affinity estimate (log intensity, higher = more binding, comparable within an allelic series)
[7]
  binding signal: 9.26 upbm affinity estimate (log intensity, higher = more binding, comparable within an allelic series)
[8]
  binding signal: 9.19 upbm affinity estimate (log intensity, higher = more binding, comparable within an allelic series)
[9]
  binding signal: 9.21 upbm affinity estimate (log intensity, higher = more binding, comparable within an allelic series)
[10]
  binding signal: 9.19 upbm affinity estimate (log intensity, higher = more binding, comparable within an allelic series)

## CTGGCCCA
[1]
  binding signal: 8.03 upbm affinity estimate (log intensity, higher = more binding, comparable within an allelic series)
[2]
  binding signal: 8 upbm affinity estimate (log intensity, higher = more binding, comparable within an allelic series)

## GCCAGTCC
[15]
  binding signal: 9.53 upbm affinity estimate (log intensity, higher = more binding, comparable within an allelic series)
[16]
  binding signal: 9.55 upbm affinity estimate (log intensity, higher = more binding, comparable within an allelic series)
[17]
  binding signal: 9.63 upbm affinity estimate (log intensity, higher = more binding, comparable within an allelic series)

## AGCGGCGC
[15]
  binding signal: 9.52 upbm affinity estimate (log intensity, higher = more binding, comparable within an allelic series)
[16]
  binding signal: 9.67 upbm affinity estimate (log intensity, higher = more binding, comparable within an allelic series)
[17]
  binding signal: 9.61 upbm affinity estimate (log intensity, higher = more binding, comparable within an allelic series)

## AGCTCCGC
[3]
  binding signal: 9.07 upbm affinity estimate (log intensity, higher = more binding, comparable within an allelic series)
[4]
  binding signal: 9.27 upbm affinity estimate (log intensity, higher = more binding, comparable within an allelic series)

## CCGCCAGC
[3]
  binding signal: 8.92 upbm affinity estimate (log intensity, higher = more binding, comparable within an allelic series)
[4]
  binding signal: 9.24 upbm affinity estimate (log intensity, higher = more binding, comparable within an allelic series)

## CGCAGCGC
[13]
  binding signal: 6.83 upbm affinity estimate (log intensity, higher = more binding, comparable within an allelic series)
[14]
  binding signal: 6.74 upbm affinity estimate (log intensity, higher = more binding, comparable within an allelic series)
